Data: the supplement of paper PMC3334620
The full ranking holds about 33,000 sequences; the median of “E-score (-0.5 to 0.5)” is about -0.013, and the highest 2% start at about 0.3. This is one part of a sample in which the highest values are shown more often than they occur.

Molecular target: T1, Msn1 (UniProt P22148)
T1 sequence: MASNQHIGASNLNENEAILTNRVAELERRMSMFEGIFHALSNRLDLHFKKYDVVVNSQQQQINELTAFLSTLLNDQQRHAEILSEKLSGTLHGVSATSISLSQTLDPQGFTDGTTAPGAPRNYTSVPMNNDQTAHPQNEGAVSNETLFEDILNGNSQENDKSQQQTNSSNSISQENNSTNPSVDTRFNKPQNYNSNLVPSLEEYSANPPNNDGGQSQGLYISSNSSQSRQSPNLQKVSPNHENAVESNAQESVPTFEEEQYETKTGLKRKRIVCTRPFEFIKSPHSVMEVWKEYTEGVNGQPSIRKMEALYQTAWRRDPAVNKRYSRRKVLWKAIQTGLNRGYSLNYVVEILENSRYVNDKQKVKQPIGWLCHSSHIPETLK
Test: PBM E-score (8-mer binding enrichment) (E-score (-0.5 to 0.5)); higher = stronger / more preferred TF binding
Settings: protein concentration: 200 nM; construct: GST-full length
Description: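 Universal 'all 10-mer' protein binding microarrays (Agilent AMADID 015681) probed with GST-tagged S. cerevisiae TFs (full-length or DBD) made by in vitro transcription/translation (PURExpress), about 100-200 nM. Bound TF was detected with fluorescent anti-GST. Each ungapped 8-mer (which stands for itself and its reverse complement) is scored by the PBM enrichment score (E-score), a modified Wilcoxon-Mann-Whitney statistic from -0.5 to +0.5, computed with the Universal PBM Analysis Suite. Scale: above 0.35 generally sequence-specific binding.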

Sequence	PBM E-score
ACATAAAG	0.224
CCAGATTC	-0.389
CGTCCGAA	0.222
CCATATCA	0.0259
GATACAAA	0.313
GTGTGACA	0.17
TACCCGTA	-0.0437
GAAAAGTA	0.167
CGGACCAA	0.256
ATGACATA	0.417
AGCCCGCG	-0.185
GCATGGAC	0.268
CTCTCCCC	-0.213
ATGGACCC	-0.0808
CCAAGAAG	-0.0807
TGTACTAA	0.321
ACACAGGT	0.0743
AATATTAA	0.318
AGGCGGTG	-0.217
AAAAAGTG	-0.0627
AAGGATTG	0.191
AACTAGAA	0.062
GAACGTCC	0.206
ATTAGTCC	0.349
AACGTTAA	0.137

Sequence	PBM E-score
AAGTTGAT	0.016
CGTGACAA	0.309
CTAGTACA	0.308
AACAAAAG	0.101
TATTAATA	-0.134
ATTTCCTG	0.206
CTATCGCA	-0.201
ACTAGACG	0.112
AATCTGGG	-0.203
CCACTGGA	-0.216
GATCCGGA	0.0679
CCTTGTCA	0.0263
GGAGGAGA	-0.179
CCCTCTAC	-0.204
CGGCGACA	0.0783
CGTCCTGA	0.102
TGGGTCAA	-0.0713
ACCCGGTA	0.0382
GAGAACTC	-0.162
CCCATGTC	0.316
TGACATCA	0.257
ACTTATAC	0.0919
CACTTGTC	0.408
GCTGTGCC	0.00582
TGAGACAA	0.397

Sequence	PBM E-score
ATATCCTG	0.0176
GCTGGAAA	-0.0496
ATATGACA	0.304
AGTCCAAA	0.214
AGTCTTGC	-0.0197
AGGTGCCC	-0.275
CGCGCCCG	-0.0907
AACATAGA	-0.021
CTCCTAGA	-0.0389
CCAGTACA	0.177
GTGCTGAA	-0.191
GGTGACAA	0.322
CGTCGCAA	0.0166
CTCAACGC	-0.267
ACTAACGC	-0.108
CTCGGATA	0.157
ACAGGGAC	0.324
AGACAATA	0.428
AATTGTCG	0.362
AGCAGTTG	-0.0796
CGCCAGCG	-0.278
CGTGTTAA	-0.00332
ATCCTAGC	-0.118
ACTTCCCT	-0.185
CAGAACAC	-0.0663

Sequence	PBM E-score
AAGTACAA	0.306
ACAGCGTG	0.0507
GCTTGAAC	0.187
CAGTGTCC	0.348
GACGCGAA	0.0618
TGTCCCAA	0.463
GAGGGTAA	-0.114
CCACGACA	0.179
AGCCATCC	-0.277
CTGGACAG	0.0403
CTAAATTA	0.144
ATCTTGCA	0.0688
ACCTCCTG	-0.169
GATTGTAC	0.0546
ATCCTAAC	0.0664
AATATTGG	-0.0454
CGCTGACA	0.314
AGCGGACA	0.359
CTTGTATC	0.106
CTAGTACC	-0.0261
AAAGTCCA	0.378
AGTCGCTA	-0.0278
TATGTCCA	0.465
GCAGTAGC	-0.289
CTACATTC	-0.121

Sequence	PBM E-score
CCTGCTTC	-0.172
ACATGTCA	0.358
AGCACACG	-0.0792
CTCTTGTC	0.339
CATATGTC	0.449
ACCATGTC	0.218
ACATTCGT	0.0578
GACATGCC	0.337
GCTTTAGA	-0.0753
ATTGAACA	0.124
GACATCAC	0.118
ATAAAATC	0.0924
CCATTGTC	0.311
AAAGGACA	0.445
AGACAATG	0.295
CTGATGTC	0.282
AAACATAT	0.258
ACAAAAAA	0.225
ATGACAAT	0.365
AAGTACAT	0.356
ACTTGTCA	0.369
GGCTGGAC	-0.135
AGGGGACT	-0.151
CACCATAG	-0.153
AGCTTTCC	-0.198

Sequence	PBM E-score
ACAGTGCC	0.063
AAAATTAA	0.187
ATCCGACA	0.128
ACTAGGAG	-0.201
TTGGAAAA	0.0431
ACCTCAGA	-0.147
AAAGGCCG	-0.00669
AGATGACA	0.157
ATAGGACC	-0.11
CGAAGATC	-0.0505
AGGGACAT	0.488
TACAAGTA	0.0835
ACACAAAA	0.296
GAAGGACC	-0.139
CAAAGGGC	-0.0864
GCCTTCCA	-0.367
CGTGTCCA	0.424
CGGATGTA	0.0259
GGTCCGGA	0.216
CACTTGTA	0.157
AAGCCTCT	-0.17
ACGGACGA	0.0949
CTTCGGGA	0.15
GGGACAGA	0.262
AATGGACA	0.438

Sequence	PBM E-score
TAAATCCA	0.0101
ATGTCGTC	0.191
GCAAATAC	0.0266
ACACATTA	0.0185
CTACAAAC	-0.0616
GACTCCCC	-0.207
ACATACAG	0.167
GTCAGGAC	0.316
ACAAATTA	0.357
CTGTGTCA	0.02
AAGGGGAC	0.101
ACACGGAA	0.166
ACGGACCC	-0.221
CACCCACA	-0.132
GATCCTTA	-0.107
GTCGAGTA	-0.0563
GCATGTCC	0.459
ACGAGCTG	0.0278
AAGACAAA	0.45
CCGTGAGG	-0.283
ACTTCCAG	-0.219
CAGGTTGG	-0.102
